In PubChem BioAssay AID449739 (Vanderbilt High Throughput Screening Facility, 2010):
Out of some 100,000 compounds screened, about 4,200 (4.2%) were called active. The full list was thinned out, with actives kept by preference. A number with no mark means an inactive call.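 How the source made its calls: active means single-dose well whose peak fluorescence ratio is a statistical outlier from its plate by either plate-standardised score or position-corrected B-score; inactive means the rest.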

These molecules were tested against Voltage-dependent T-type calcium channel subunit alpha-1H (Homo sapiens) (UniProt O95180) (assay: Cav3.2 calcium influx blockers – cell-based, Fluo-4 calcium fluorescence, FDSS, MLSMR library, primary screen (AID 449739)). Details: Cav3.2-expressing cells, at 10 µM, hits give low values.
Chain of Voltage-dependent T-type calcium channel subunit alpha-1H (Homo sapiens) (O95180 whole entry, looked up): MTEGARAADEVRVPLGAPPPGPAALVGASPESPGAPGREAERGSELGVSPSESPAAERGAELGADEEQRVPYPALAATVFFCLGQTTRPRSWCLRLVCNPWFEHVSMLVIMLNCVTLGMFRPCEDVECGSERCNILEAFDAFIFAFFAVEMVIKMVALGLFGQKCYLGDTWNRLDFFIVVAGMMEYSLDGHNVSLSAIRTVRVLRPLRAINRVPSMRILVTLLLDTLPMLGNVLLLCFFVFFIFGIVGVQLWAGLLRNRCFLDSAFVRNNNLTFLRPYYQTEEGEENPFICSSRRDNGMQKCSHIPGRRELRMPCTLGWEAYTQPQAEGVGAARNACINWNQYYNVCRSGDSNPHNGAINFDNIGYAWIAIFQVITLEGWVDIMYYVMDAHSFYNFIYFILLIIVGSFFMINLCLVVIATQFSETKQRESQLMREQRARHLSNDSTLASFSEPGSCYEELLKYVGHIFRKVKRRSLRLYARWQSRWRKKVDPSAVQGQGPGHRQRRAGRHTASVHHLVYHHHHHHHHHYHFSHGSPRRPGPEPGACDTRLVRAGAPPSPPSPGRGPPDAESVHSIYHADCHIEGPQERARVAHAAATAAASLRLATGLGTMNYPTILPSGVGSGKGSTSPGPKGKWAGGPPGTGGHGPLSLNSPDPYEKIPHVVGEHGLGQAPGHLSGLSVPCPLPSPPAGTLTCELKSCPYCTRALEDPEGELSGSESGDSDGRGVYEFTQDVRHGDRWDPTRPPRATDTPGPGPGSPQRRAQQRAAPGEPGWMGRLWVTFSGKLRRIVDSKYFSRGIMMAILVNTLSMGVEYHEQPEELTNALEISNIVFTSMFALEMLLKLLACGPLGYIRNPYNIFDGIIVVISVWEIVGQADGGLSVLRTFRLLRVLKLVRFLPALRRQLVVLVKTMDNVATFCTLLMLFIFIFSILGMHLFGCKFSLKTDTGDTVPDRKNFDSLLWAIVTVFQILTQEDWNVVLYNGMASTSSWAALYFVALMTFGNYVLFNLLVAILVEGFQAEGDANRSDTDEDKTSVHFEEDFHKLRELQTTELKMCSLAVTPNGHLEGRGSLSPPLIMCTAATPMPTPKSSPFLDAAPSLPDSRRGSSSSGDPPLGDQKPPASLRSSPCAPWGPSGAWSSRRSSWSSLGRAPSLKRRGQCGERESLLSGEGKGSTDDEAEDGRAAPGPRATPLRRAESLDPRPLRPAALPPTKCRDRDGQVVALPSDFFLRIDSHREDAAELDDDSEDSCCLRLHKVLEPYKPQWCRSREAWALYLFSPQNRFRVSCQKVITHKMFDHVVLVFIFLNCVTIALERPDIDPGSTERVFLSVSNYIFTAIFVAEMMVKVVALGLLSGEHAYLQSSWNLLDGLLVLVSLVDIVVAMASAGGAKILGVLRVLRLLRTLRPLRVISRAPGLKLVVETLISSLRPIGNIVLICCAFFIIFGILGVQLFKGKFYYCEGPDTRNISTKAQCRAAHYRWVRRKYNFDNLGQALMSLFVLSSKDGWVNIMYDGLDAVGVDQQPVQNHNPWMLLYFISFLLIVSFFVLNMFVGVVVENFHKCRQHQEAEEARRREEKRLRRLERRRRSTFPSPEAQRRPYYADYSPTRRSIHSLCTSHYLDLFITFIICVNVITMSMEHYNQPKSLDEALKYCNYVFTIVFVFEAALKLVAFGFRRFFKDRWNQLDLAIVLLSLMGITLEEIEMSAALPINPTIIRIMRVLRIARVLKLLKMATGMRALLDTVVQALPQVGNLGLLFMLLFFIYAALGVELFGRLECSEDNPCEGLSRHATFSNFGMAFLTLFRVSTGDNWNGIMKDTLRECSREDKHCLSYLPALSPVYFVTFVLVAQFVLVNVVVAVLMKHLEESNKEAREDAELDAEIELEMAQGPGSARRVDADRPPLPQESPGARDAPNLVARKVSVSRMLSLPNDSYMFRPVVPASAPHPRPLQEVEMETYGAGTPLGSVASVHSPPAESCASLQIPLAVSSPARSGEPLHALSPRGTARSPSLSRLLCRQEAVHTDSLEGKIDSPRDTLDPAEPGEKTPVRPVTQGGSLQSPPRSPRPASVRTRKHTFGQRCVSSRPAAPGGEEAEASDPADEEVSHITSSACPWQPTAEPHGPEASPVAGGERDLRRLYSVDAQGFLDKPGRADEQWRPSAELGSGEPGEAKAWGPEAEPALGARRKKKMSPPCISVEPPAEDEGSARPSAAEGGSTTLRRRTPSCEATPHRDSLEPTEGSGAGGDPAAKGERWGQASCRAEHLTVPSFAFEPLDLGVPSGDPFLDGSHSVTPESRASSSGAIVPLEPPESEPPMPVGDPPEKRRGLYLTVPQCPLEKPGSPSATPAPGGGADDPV

| Structure (SMILES) | B-score |
| --- | --- |
| Cc1onc(-c2c(Cl)cccc2Cl)c1C(=O)c1c[nH]c(C(=O)NC2CC2)c1 | 0.359 |
| COc1ccc(OC)c(NC(=O)CN2CCN(C(=O)c3ccco3)CC2)c1 | 1.23 |
| COc1ccc(CCNC(=O)CCCCn2c(=O)[nH]c3ccccc3c2=O)cc1OC | 0.545 |
| CCN(CC)S(=O)(=O)c1ccc(N(C)Cc2ccc(C(F)(F)F)cc2)nc1 | -5.7 (active) |
| O=C(CSC1=Nc2ccccc2C2=NC(CC(=O)NCc3ccco3)C(=O)N12)NCc1ccco1 (stereo not given) | 0.442 |
| OCCCN1c2ccccc2Nc2nnc(-c3ccccc3)cc21 | 0.492 |
| Cc1ccccc1NC(=O)C(C)c1ccc(-c2ccccc2)c(F)c1 (stereo not given) | -0.689 |
| O=C(COc1ccc2c(C(F)(F)F)cc(=O)oc2c1)Nc1ccc2c(c1)OCCO2 | -0.232 |
| COC(=O)C1=C(Nc2ccc(C)cc2)C=C(C)C(C(=O)OC)C1c1ccc(F)cc1 (stereo not given) | -5.1 (active) |
| COCCNC(=O)CN(C(=O)CCC(=O)Nc1cc(C)on1)c1ccc(C)cc1C | 0.162 |
| Cc1ccc(-c2cc(=O)c3ccc(Cl)cc3[nH]2)cc1 | -0.0223 |
| COc1ccc(CCNC(=O)C2CCCN(Cc3nc(-c4cccc(Cl)c4)oc3C)C2)cc1OC (stereo not given) | -3.48 (active) |
| C=C(C)COc1ccc(-c2n[nH]c(C)c2-c2ccccc2OC)c(O)c1 | -1.28 |
| COc1ccc(-n2c(SCC(=O)Nc3sc4c(c3C#N)CCCC4)nnc2-c2ccc(O)cc2)cc1 | -0.184 |
| Cc1ccc(-c2noc(CCC(N)=O)n2)cc1 | 0.127 |
| COc1ccc(Cl)cc1C(=O)NCC#N | 0.746 |
| Cc1c(C(=O)OC(C)C)sc(NC(=O)c2cccnc2)c1C#N | -2.15 |
| CCS(=O)(=O)c1ccc2oc(SCC(=O)N3c4ccccc4CC3C)nc2c1 (stereo not given) | 0.393 |
| CCNC(=O)c1c(O)c2cccc3c2n(c1=O)CC3 | -0.155 |
| O=C(Cc1ncc(C(F)(F)F)cc1Cl)Nc1cccc(Br)c1 | -4.67 (active) |
| Cc1cccc2cc(C#N)c(N3CCCC3)nc12 | -0.395 |
| COc1cnc(SCc2ccc(Cl)c(Cl)c2)nc1Cl | -1.35 |

| Structure (SMILES) | B-score |
| --- | --- |
| CC(C)NC(=O)CSc1ccccc1C(=O)NCc1ccc2c(c1)OCO2 | 0.374 |
| Cc1c(CCO)c(=O)[nH]n1C(=O)c1c(F)cccc1F | 0.442 |
| CC[C@@H](C)[C@@H](C(=O)N1CCN(C(=O)OC(C)(C)C)CC1)n1cc(CCC(=O)O)nn1 | 1.09 |
| Cc1cccc(NC(=S)NCc2ccc3[nH]c4c(c3c2)CCCC4)c1 | -3.54 |
| Brc1ccc(C2=CC(c3ccco3)n3ncnc3N2)cc1 (stereo not given) | -4.77 (active) |
| CCC(=O)NC(=Nc1nc2ccccc2s1)NC(=O)CC | -0.485 |
| CCCCOC(=O)Cn1c(=N)n(CCN(CC)CC)c2ccccc21 | 0.824 |
| Cc1cc(C)cc(N(CC(=O)NCC2CCCO2)S(=O)(=O)c2c(C)noc2C)c1 (stereo not given) | 0.883 |
| Cc1ccccc1NC(=O)Cc1nnc(SCC(=O)N2CCN(c3ccccc3)CC2)n1C | 0.445 |
| CCCCCCCCCCCCN1[C@@H](CC(C)=O)c2cc(F)cc(F)c2S1(=O)=O | -0.475 |
| CCC(C)[C@@H](C(=O)N1CCNCC1)n1cc(CCCCN)nn1 (stereo not given in full) | 0.219 |
| COc1cccc(Nc2nnc(SCC(=O)N3CC(C)OC(C)C3)s2)c1 (stereo not given) | -4.05 (active) |
| COC(=O)C(NC(=O)c1ccc(OC)cc1)(Nc1ncc(S(=O)(=O)c2ccc([N+](=O)[O-])cc2)s1)C(F)(F)F (stereo not given) | -8.97 (active) |
| COc1ccc(C(=O)Nc2ccc(S(=O)(=O)NC(C)C)cc2)cc1 | 1.46 |
| CCS(=O)(=O)n1nc(-c2ccc(OC)cc2)nc1SC | -0.316 |
| Cc1ccc2cc(CCNC(=O)c3c(-c4ccccc4Cl)noc3C)c(=O)[nH]c2c1 | -4.54 (active) |
| O=C(COC(=O)C12CC3CC(CC(C3)C1)C2)NCc1ccco1 | -0.704 |
| Cc1ccc2c(c1)N(CC(=O)N(Cc1ccccn1)Cc1ccco1)C(=O)C(C(C)C)O2 (stereo not given) | -6.96 (active) |
| C[C@@H](C(=O)N1CCNCC1)n1cc(CCC(=O)O)nn1 | 0.81 |
| CS(=O)(=O)N(CC(O)Cn1c2ccccc2c2ccccc21)c1cccc2ccccc12 (stereo not given) | 1.02 |
| COc1ccc(OC)c(NC(=O)CCN2CCC(C)CC2)c1 | -3.95 (active) |
| CCOC(=O)C1=C(CSc2nccn2C)NC(=O)NC1c1ccc(OC)cc1 (stereo not given) | 0.905 |

| Structure (SMILES) | B-score |
| --- | --- |
| O=C1N=C2SCCN2/C1=C\c1c(Cl)cccc1Cl | -7.62 (active) |
| CC(C)Nc1ncnc2c1nnn2Cc1ccccc1 | 0.849 |
| O=C(c1ccc(Cl)cc1)c1cnc(Nc2ccccc2)s1 | 0.657 |
| CCOc1ccc(NC(=O)CN2CCN(CC(=O)Nc3ccc(OC)cc3)CC2)cc1 | 1.58 |
| Cc1ccc(C)c(N(CC(=O)NCc2ccco2)C(=O)CCC(=O)Nc2ccccn2)c1 | -2.66 |
| CN(C)/C=C(\C#N)C(=O)c1cccnc1Oc1ccc(F)cc1F | 0.526 |
| O=c1cc(N2CCN(Cc3ccccc3)CC2)c(-c2ccccc2)n[nH]1 | 0.119 |
| CCCCCCn1c(CN2CCCC(C)C2)nc2c1c(=O)n(C)c(=O)n2C (stereo not given) | -3.75 (active) |
| CCCCOc1ccc(N(CC(=O)NCC2CCCO2)C(=O)CCC(=O)Nc2cc(C)ccn2)cc1 (stereo not given) | -9.41 (active) |
| CC1=C(N2CCN(c3ncccn3)CC2)CCC1=O | 0.282 |
| CCOC(=O)c1ccc(NC(=O)c2nc[nH]c2C(=O)N[C@@H](CCCCNC(=O)OC(C)(C)C)C(=O)OC(C)(C)C)cc1 | -0.307 |
| FC(F)(F)c1nc2ccccc2nc1N/N=C/c1ccc(Cl)cc1 | -0.00807 |
| O=C(O)CSCc1nc2ccccc2s1 | 1.19 |
| CCOc1ccc(-c2nnn(CC(=O)N3CCN(c4ccc(F)cc4)CC3)n2)cc1OCC | 0.122 |
| CC(C)(C)c1nc2ccccc2c(=O)n1N1C(=O)c2ccccc2C1=O | -0.127 |
| CCOc1cc(C)c(Cl)cc1S(=O)(=O)n1nnc2ccccc21 | -2.51 |
| Cc1cnc(NC(=O)CSc2nnc(-c3ccc(Cl)cc3Cl)n2N)s1 | -4.55 (active) |
| Cc1ccccc1NC(=O)CNc1ccccc1N1CCCCC1 | -8.5 (active) |
| O=c1c2ccccc2c(-c2ccc(Br)cc2)nn1Cc1ccccc1 | 0.372 |
| CCCCn1ccnc1C(=O)c1cccc(S(=O)(=O)N2c3ccccc3CC2C)c1 (stereo not given) | -5.72 (active) |
| Nn1c(SCC(=O)NC(=O)NC2CCCC2)nnc1-c1ccccc1F | 0.0138 |
| CCOC(=O)CSc1ncc(-c2cccc(Cl)c2)cn1 | 0.28 |

| Structure (SMILES) | B-score |
| --- | --- |
| CCOC(=O)c1ccc(NC(=O)c2nc[nH]c2C(=O)NCc2ccccc2)cc1 | -0.706 |
| Cc1ccc(/C=N/NC(=O)c2sccc2OCc2ccc(F)cc2)cc1 | -0.514 |
| COc1ccccc1OCCNc1cc(N2CCOCC2)ccc1[N+](=O)[O-] | -0.763 |
| CCOC(=O)CN1C(=O)N[C@@H](c2ccc(Br)cc2)C(C(C)=O)=C1C | 1.08 |
| CC(C)Oc1ccc(CCc2n[nH]c(=S)n2Cc2ccccc2)cc1 | -1.48 |
| C=CCn1c(Cn2nnc3ccccc32)nnc1SCC(=O)N/N=C/c1cc(Br)cc(OC)c1O | 0.722 |
| Cc1ccc(C(=O)NC2CCN(C(=O)N3CCOCC3)CC2)cc1 | 1.24 |
| CC1CCN(C(NC(=O)c2ccco2)C(=O)c2ccccc2)CC1 (stereo not given) | -1.33 |
| C=CCn1c(SCn2nnc3ccccc3c2=O)nnc1-c1ccc(Cl)cc1 | -1.02 |
| COCCNC(=O)c1onc(CSc2cccc(C)c2)c1C(=O)O | 1.46 |
| CCCCCCc1cc2cc(-c3nnc(-c4ccccc4)o3)c(=O)oc2cc1O | -8.89 (active) |
| CNC(=O)c1csc(-c2ccccc2)n1 | 0.414 |
| COc1ccccc1NC(=O)CSc1nnc(Cn2nnc(-c3ccccc3)n2)n1-c1ccccc1 | -7.2 (active) |
| COc1ccccc1CSc1nc2ccccc2[nH]1 | -0.942 |
| COC(=O)C1(O)CC(C(C)C)=NN1C(=O)c1ccc(Cl)cc1 (stereo not given) | -0.542 |
| CC1(C)S[C@@H]2[C@H](NC(=O)COc3ccccc3)C(=O)N2C1C(=O)OCc1ccccc1 (stereo not given in full) | -1.43 |
| C=C(C)C(=O)Nc1cccc(C2=NOC3(C2)C[C@H](C(N)=O)N(C(=O)C(c2ccccc2)c2ccccc2)C3)c1 (stereo not given in full) | -0.703 |
| COc1cc2c(cc1O)[C@H](Cc1ccc(Oc3cc(C[C@@H]4NCCc5cc(OC)c(O)cc54)ccc3O)cc1)NCC2 | 0.142 |
| COc1ccc(N2CCN(C(c3cc4ccc(C)cc4[nH]c3=O)c3nnnn3C3CCCC3)CC2)cc1 (stereo not given) | -2.59 |
